Most compounds without a hit are left out; they make up all but 11% or so of the library.
IMPase Li cell – qHTS Assay for Identifying the Cell-Membrane Permeable IMPase Inhibitors: Potentiation with Lithium; CHO-M1 cells, IP1 TR-FRET (IP-One), carbachol + lithium; Potency, µM (highest dose often 59.4 µM), for the others: top-dose activity, negative = IMPase inhibition, most hits filed as inhibitors; actives 0.35% (n = 210,000); AID 1457, 2008; active = well fitted inhibition curve with a large enough effect; inconclusive = small, poorly fitted or top-dose-only effect; inactive = no such curve, though single readings can be large or run the other way;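 note: IP1 builds up when IMPase is blocked and the TR-FRET signal falls; potency is the fitted concentration of half-maximal effect; plate controls were basal vehicle for no effect and high inhibitor control for full effect; nearly all actives have a fitted effect of over 50% in size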
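Steps: plate 2000 CHO-M1 cells per well and culture 16–30 h; add compound and lithium; incubate 30 min, 37C; add d2-IP1 tracer and Eu cryptate anti-IP1 antibody in lysis buffer; read after 10 min at room temperature.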
IMPase cell inh – qHTS Assay for Identifying the Cell-Membrane Permeable IMPase Inhibitors | CHO-M1 cells, IP1 accumulation, HTRF TR-FRET ratio | inhibition (IP1 accumulation), % at 46.1 µM | 120,000 tested, under 10 active | AID 901, 2007; active = well fitted curve in the direction sought with a large enough effect in the signal ratio, not every such curve was filed as active; inconclusive = small, poorly fitted or top-dose-only effect, or a change in a side signal; inactive = no such curve, though single readings can be large or run the other way; the % refers to the signal ratio;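 note: cells stimulated with carbachol in lithium chloride buffer; plate controls were DMSO basal wells for no effect and reference inhibitor wells for full effect; higher means more IMPase inhibition seen as more IP1 and lower FRET ratio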
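Measured: the HTRF emission ratio (665/620 nm) plus the 620 nm donor channel, each fitted to the Hill equation to give AC50. Cells were CHO-M1 given compounds up to 46 uM and a 30 min carbachol stimulation at 37C.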
ALDH1A1 block – qHTS Assay for Inhibitors of Aldehyde Dehydrogenase 1 (ALDH1A1) | Aldehyde dehydrogenase 1A1 (Homo sapiens), P00352 | Purified ALDH1A1, NADH fluorescence, propionaldehyde substrate | Potency, µM (doses to about 75.3 µM), for the others: top-dose activity, negative = inhibition, hits mostly inhibitors | actives 7.3% (n = 220,000) | AID 1030, 2008;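 note: potency is the fitted concentration of half-maximal effect; plate controls were no enzyme wells and a reference inhibitor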
Target sequence (P00352 whole entry, looked up): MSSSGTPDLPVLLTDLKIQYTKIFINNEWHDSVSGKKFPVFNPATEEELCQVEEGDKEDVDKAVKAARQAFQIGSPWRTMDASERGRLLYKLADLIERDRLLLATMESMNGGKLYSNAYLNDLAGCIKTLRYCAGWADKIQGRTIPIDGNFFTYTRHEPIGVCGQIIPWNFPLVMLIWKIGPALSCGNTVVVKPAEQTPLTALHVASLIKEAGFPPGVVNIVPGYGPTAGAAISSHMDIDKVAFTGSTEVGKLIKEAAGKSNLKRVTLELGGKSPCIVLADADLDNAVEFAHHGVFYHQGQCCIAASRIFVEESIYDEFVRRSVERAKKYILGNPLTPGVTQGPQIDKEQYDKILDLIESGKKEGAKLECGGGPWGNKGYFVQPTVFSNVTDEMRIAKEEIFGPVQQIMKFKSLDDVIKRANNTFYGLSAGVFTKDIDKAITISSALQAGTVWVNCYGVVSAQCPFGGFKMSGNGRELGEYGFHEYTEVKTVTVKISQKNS
PNC inhibitor – High Content Assay for Compounds that inhibit the Assembly of the Perinucleolar Compartment | PC3M PTB-GFP, PNC prevalence imaging, 16 h; hits give low values | activity change (PNC), negative = inhibition, % at 10 µM | actives 3.1% (n = 140,000) | AID 2417, 2010;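 active = readout at or below -70, meaning at least 70% loss of cells showing the perinucleolar compartment, a nuclear body marking cancer cells; inconclusive = readout between -30 and a set limit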;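 note: plate controls were DMSO wells for no effect and camptothecin positive control wells for full effect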
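Read-out is percentage of cells bearing a perinucleolar compartment, from automated 20x imaging of fixed, Hoechst-stained PC3M PTB-GFP cells. Cells were seeded 4 h, then exposed 16 h to compound (23 nl of library stock) in duplicate plates.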
HPGD block – qHTS Assay for Inhibitors of HPGD (15-Hydroxyprostaglandin Dehydrogenase); purified HPGD, NADH fluorescence kinetic, PGE2 substrate; Potency, µM, inactives show at the top dose activity change, negative = inhibition, hits mostly inhibitors; actives 4.3% (n = 150,000); 15-hydroxyprostaglandin dehydrogenase [NAD(+)] (Homo sapiens), P15428; note: potency is the fitted concentration of half-maximal effect
Target sequence (P15428 whole entry, looked up): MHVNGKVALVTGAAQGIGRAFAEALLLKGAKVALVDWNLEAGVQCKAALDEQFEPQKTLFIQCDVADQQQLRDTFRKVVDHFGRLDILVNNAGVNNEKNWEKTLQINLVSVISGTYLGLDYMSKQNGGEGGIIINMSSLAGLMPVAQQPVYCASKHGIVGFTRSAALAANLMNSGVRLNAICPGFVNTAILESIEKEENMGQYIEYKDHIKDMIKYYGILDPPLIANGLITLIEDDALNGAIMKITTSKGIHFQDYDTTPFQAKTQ
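NADH formation kinetics: reaction with 30 uM PGE2 and 1 mM NAD+ (final), 20 nM enzyme, Tris-HCl pH 8 with Tween 20, after 15 min compound preincubation at room temperature. Fluorescence change, last versus first of five reads.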
An asterisk follows results filed as active; ? = inconclusive; · = not tested or not shown; [ ] = remark or other dose. Unless noted, calls come from the whole dose curve; as a rule, active = well fitted inhibition curve with a large enough effect (not every such curve was filed as active); inconclusive = small, poorly fitted or top-dose-only effect, or another doubt; inactive = no such curve, though single readings can be large or run the other way. Unless noted, % is set by controls: 0 for no effect and ±100 for the full control effect.

SMILES	IMPase Li cell	IMPase cell inh	ALDH1A1 block	PNC inhibitor	HPGD block
CCOc1c(Br)cc(/C=C2/SC(=O)N(CC(=O)N3CCCC3)C2=O)cc1OC	-8.5%	5.0	1.6%	18.5	-20.8%
Cn1c(SCC(=O)c2ccc3c(c2)NC(=O)CO3)nc2ccccc21	-14.0%	·	3.0%	·	·
CCS(=O)(=O)c1nc2ccccc2n1CC(=O)Nc1ccccc1C(=O)OC	·	7.4	·	·	·
COc1ccc(NC(C)c2cc(Cl)ccc2O)cc1 (configuration not stated)	10.5%[38.3 µM]	8.0	22.4µM*	18.2	?
Cc1ccccc1Oc1ccc(NC(=O)C2CC=CCC2C(=O)O)cc1 (configuration not stated)	-0.9%	·	2.24µM*	-82.9*	1.3%
O=C(NCc1cccnc1)c1c(O)c2cccc3c2n(c1=O)CCC3	8.2%	·	-1.3%	·	·
Cc1cc(NC(=O)CSc2nc(C(C)C)nc3ccccc23)no1	12.6µM*	-14.1	?	-26.5	-19.3%
CCOC(=O)c1cc(-c2ccc(N3CCOCC3)cc2)nn1-c1ccccc1	3.7%	7.2	-0.3%	?	-8.7%
CCCc1ccc(Oc2c(-c3ccc(O)c(C)c3O)n[nH]c2C)cc1	9.3%[38.3 µM]	-1.8	0.8%	?	-8.9%
COc1ccccc1NS(=O)(=O)c1cccc(C(=O)NN)c1	-3.4%[38.3 µM]	4.1	3.98µM*	-14.0	-5.2%
CN(C)c1ncc2nc(-c3ccc(F)cc3)c(=O)n(C)c2n1	-3.5%	·	?	·	·
O=C(N/N=C/c1coc2ccccc2c1=O)c1ccccc1Br	-8.8%	·	4.47µM*	-21.4	-29.1%
COc1ccc(NC(=O)/C=N/O)cc1	3.0%	·	0.9%	·	·
CCOC(=O)c1sc(NC(=O)CSc2nccc(C)n2)c(C#N)c1C	31.0%[38.3 µM]	2.3	-1.4%	?	-8.3%
CC(C)(C)c1ccc(OCC(=O)Nc2ccc3c4c(cccc24)C(=O)NC3=O)cc1	19.2%	·	?	·	·
c1ccc(-c2ccc3c(c2)c2c4n3CCN=C4CCC2)cc1	-1.4%[38.3 µM]	-3.8	-14.6%	-8.2	-11.4%
CC(=O)Nc1cccc(NC(=O)Cc2nc(-c3ccccc3)sc2-c2ccc(C)cc2)c1	2.5%	·	0.4%	6.5	-14.2%
CCN1CCN(CCCN(Cc2ccco2)C(=S)Nc2ccc(Cl)c(C)c2)CC1	7.9%	·	-4.2%	·	·
CCCNS(=O)(=O)c1ccc(CCC(=O)NCc2ccco2)cc1	11.0%[38.3 µM]	1.4	2.24µM*	4.1	-12.8%
CCN(Cc1ccncc1)Cc1c(O)ccc2ccccc12	-2.0%	·	10µM*	·	·
COc1cc(SC)ccc1C(=O)N1CCCCCC1	11.0%	2.8	5.7%	-17.4	3.16µM*
COC(=O)c1sc(N2C(=O)c3oc4ccccc4c(=O)c3C2c2ccc(O)cc2)nc1C (configuration not stated)	·	-5.3	·	·	·
S=c1[nH]nc(-c2ccccn2)n1/N=C/c1cccc2ccccc12	0.3%	·	?	?	3.55µM*
CN1/C(=C\C=C2/C(=O)Oc3ccccc3C2=O)C(C)(C)c2ccccc21	-5.0%	·	-0.6%	-90.5*	-12.0%
N#C/C(=N\Nc1cccc([N+](=O)[O-])c1)C(=O)c1ccc(Br)cc1	20.1%	·	22.4µM*	·	·
SMILES	IMPase Li cell	IMPase cell inh	ALDH1A1 block	PNC inhibitor	HPGD block
CCOc1ccc(Br)cc1C1C(C(=O)OC)=C(C)NC2=C1C(=O)c1ccccc12 (configuration not stated)	·	2.1	·	·	·
O=C(c1ccccc1CCc1ccccc1)N1CCN(c2ccccn2)CC1	5.1%[38.3 µM]	0.5	?	-83.7*	?
CCOC(=O)C1=C(SCC(=O)Nc2ccccc2)NC(=O)C(C#N)C12CCCCC2 (configuration not stated)	-15.7%[38.3 µM]	5.5	12.6µM*	17.9	-4.5%
COCCCNC(=S)N1CCN(c2ccc([N+](=O)[O-])cc2)CC1	3.7%	-4.3	28.2µM*	26.9	-7.9%
CC(=O)NCCn1c(SCC(=O)NCCC2=CCCCC2)nc2ccccc2c1=O	-13.2%[38.3 µM]	6.0	-6.4%	?	-7.1%
O=c1[nH]c(C2CCCN(S(=O)(=O)c3ccc(F)cc3)C2)nc2c1nnn2Cc1ccccc1 (configuration not stated)	11.6%[38.3 µM]	-3.1	14.1µM*	-18.3	12.6µM*
CC(=O)[C@H]1[C@H](c2cccc(Cl)c2)C(C#N)(C#N)[C@@H]2c3ccccc3C=CN21	4.7%	4.9	?	-28.3	?
O=C1CC(SCc2nc3ccccc3[nH]2)C(=O)N1c1ccc(F)cc1 (configuration not stated)	14.6%[38.3 µM]	2.2	28.2µM*	?	-12.4%
Cc1nc2sc(C(=O)O)c(N)c2c2c1COC(C)(C)C2	-2.6%[38.3 µM]	0.2	14.1µM*	33.3	-12.6%
CC(C)(C)c1[nH]nc2c1C(c1ccc(OC(=O)c3ccco3)cc1)C(C#N)=C(N)O2 (configuration not stated)	18.1%[38.3 µM]	-1.3	4.47µM*	-23.7	-16.9%
Cc1ccc(NC2c3ncccc3C(=O)N2Cc2cccs2)cc1 (configuration not stated)	-0.8%	·	28.2µM*	·	·
CCC(C)C(=O)OC1CCC=C2C=CC(C)C(CCC3CC(O)CC(=O)O3)[C@@H]21 (some centres not stated)	2.6%	·	-10.8%	·	2.5%
O=C(/C=C/c1ccccn1)c1ccc(Br)cc1O	-5.9%	·	-1.4%	?	-2.5%
CCOc1cc(C(=S)N2CCOCC2)ccc1OS(=O)(=O)c1ccccc1[N+](=O)[O-]	-9.2%	·	-0.9%	?	15.8µM*
C=CCNC(=O)c1ccc(CNS(=O)(=O)c2ccc(NC(C)=O)cc2)cc1	13.0%[38.3 µM]	6.0	-5.1%	26.3	20µM*
O=C(O)CCCCn1c(SCc2cc(=O)n3cc(Cl)ccc3n2)nc2ccsc2c1=O	-5.4%	·	?	?	?
CC(=O)Nc1ccc(NC(=O)c2sc3nc4n(c(=O)c3c2C)CCCCC4)cc1	4.0%	·	?	·	·
Nc1nc(=S)[nH]c2c1C1(CCCCC1)Cc1ccccc1-2	-2.2%	·	4.1%	18.0	-9.9%
CCc1ccc(-n2nc3ccc(NC(=O)COc4ccc(OC)cc4)cc3n2)cc1	·	6.8	·	·	·
S=c1[nH]nc(COc2ccccc2)n1C1CCCCC1	31.7%[38.3 µM]	-8.2	?	-6.4	22.4µM*
CCOC(=O)CNC(=O)/C=C/c1ccc2c(c1)OCO2	16.6%	·	?	·	·
CCOC(=O)/C(C#N)=C1\C=CN(C)C(C)=N1	-5.0%	-0.5	-3.6%	-100.0*	-15.6%
